High-throughput results deposited in PubChem BioAssay by National Center for Advancing Translational Sciences (NCATS).
TDP1 cell CPT: growth inhibition of DT40 Tdp1-/-;hTDP1 cells with camptothecin (screen for TDP1 inhibitors). chicken DT40 Tdp1-/-;hTDP1 cells + 20 nM CPT, ATP luminescence, 48 h. Potency, µM (series often up to 46.2 µM), usual class: inhibitors. 420,000 tested, 12% active. AID 686979; also: nearly all actives have a fitted effect of over 55% in size
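Chicken DT40 Tdp1-/- cells stably complemented with human TDP1 were seeded at 400 cells/well in medium containing 20 nM camptothecin, exposed to pin-transferred compounds, and grown at 37 °C for at least 48 hr. Viability was read as ATP luminescence.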
DT40 TDP1 no CPT: qHTS for Inhibitors of human tyrosyl-DNA phosphodiesterase 1 (TDP1): qHTS in cells in absence of CPT. Potency, µM (highest dose often 46.2 µM), hits mostly inhibitors. DT40 Tdp1-/- hTDP1 cells, no CPT, ATP luminescence, 48 h. 420,000 tested, 15% active; also: nearly all actives have a fitted effect of over 55% in size
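Growth of hTDP1-complemented DT40 Tdp1-knockout cells is measured by ATP luminescence after at least 48 hr compound exposure at 37 °C, with DMSO substituting for the 20 nM CPT used in the parallel screen.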
S2 tox: reduces viability in counter-screen for ATXN expression inhibitors; S2 cells (HEK-293 line with an ATXN2-luciferase reporter) viability, CellTiter-Fluor protease fluorescence, 24 h; Potency, µM (highest dose often 56.7 µM), most hits filed as cytotoxic; 400,000 tested, 0.49% active; also: nearly all actives have a fitted effect of over 40% in size
TGFb SMAD3 inh: TGF-b pathway inhibition | HepG2 CAGA-GFP TGF-b/SMAD3 reporter, GFP fluorescence, 18 h; TGF-beta stimulated, 500 pg/mL final | Potency, µM (doses to about 46.1 µM), actives largely listed as inhibitors | 410,000 tested, 1.2% active | AID 588855; also: nearly all actives have a fitted effect of over 65% in size
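Cell-based qHTS in HEPG2 carrying a CAGA-GFP Smad reporter; compounds added before 500 pg/mL final TGF-beta, 18 h incubation at 37 degrees C, GFP fluorescence quantified per cell by imaging cytometry.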
HepG2 viability: counter-screen for TGF-b inhibitors: cytotoxicity in HepG2 cells. HepG2 CAGA-GFP viability, ATP luminescence, 18 h. Potency, µM (top dose mostly 46.1 µM), usual class: cytotoxic. 410,000 tested, 0.76% active
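CellTiter-Glo luminescence gave cytotoxicity after 18 hours at 37 degrees C. The cells were HepG2 CAGA-GFP in 1% FBS DMEM, stimulated with 500 pg/mL TGF-beta after compound addition. %Activity was normalised to no-cell wells (complete cell-killing) and DMSO (no toxicity), and curves were fitted and classified.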
ATXN2 expr inh: ATXN2 expression inhibition. HEK-293 ATXN2-luciferase reporter, luminescence, 24 h. Potency, µM (series often up to 57 µM), actives largely listed as inhibitors. 360,000 tested, 0.72% active. AID 1745845; also: nearly all actives have a fitted effect of over 55% in size
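qHTS (up to 57 uM final) was run with 24 h compound exposure of reporter cells at 37 °C. Each well was multiplexed: SteadyGlo luminescence measured ATXN2-luciferase expression after a fluorogenic Gly-Phe-AFC viability readout (25 uM final).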
A number is an active result; i = inactive; ? = inconclusive; nt = no result given. Shown are actives, neighbours in structure and some others; about 17% of the full set was active somewhere. Calls follow the shape of the dose curve; as a rule, active = well fitted curve in the direction sought with a large enough effect; inconclusive = small, poorly fitted or top-dose-only effect, or another doubt; inactive = no such curve, though single readings can be large; an effect the other way counts as inactive or inconclusive.

SMILES	TDP1 cell CPT	DT40 TDP1 no CPT	S2 tox	TGFb SMAD3 inh	HepG2 viability	ATXN2 expr inh
COc1cc2c(c(OC)c1OC)-c1ccc(O)c(=O)cc1C(NC(C)=O)CC2 (configuration not stated)	0.0259µM	0.0651µM	?	?	i	i
CNC1C2CN3CCC(O2)C13 (configuration not stated)	i	i	nt	nt	nt	nt
Nc1nc(N)c2nc(CNc3ccc(C(=O)N[C@@H](CCC(=O)O)C(=O)O)cc3)cnc2n1	?	16µM	nt	nt	nt	nt
O=C(Cn1c(=O)oc2cc(S(=O)(=O)NCc3ccccc3)ccc21)Nc1ccc(F)c(Cl)c1	?	?	nt	i	i	nt
CCC(=O)N1N=C(c2c(O)n(C)c(=O)n(C)c2=O)CC1c1ccccc1 (configuration not stated)	3.7µM	4.1µM	?	i	i	nt
CC(C)Oc1cccc(NC(=O)c2ccccc2C(F)(F)F)c1	?	?	i	nt	nt	i
O=c1[nH]c2ccccc2n1C1CCN(C(c2cccc3ccccc23)c2nnnn2-c2ccc3c(c2)OCCO3)CC1 (configuration not stated)	4.61µM	2.59µM	?	?	i	i
CC[N+](CC)(CCCNC1=CC(=O)C(NCCC[N+](CC)(CC)Cc2ccccc2)=CC1=O)Cc1ccccc1	i	i	nt	nt	nt	nt
CC(=O)OC1CCC2(C)C3CCC4(C)C(OC(C)=O)CCC4C3C(C)C2(O)C1 (configuration not stated)	?	15µM	i	i	i	i
CC(=O)OC1C2CCCC1C(N1CCCC1)CC2 (configuration not stated)	i	i	i	i	i	i
CC(C)c1oc(=O)cc2c1[C@@H](O)[C@H]1OC(=O)[C@@]3(C)CC[C@@H](O)[C@@]2(C)C13 (some centres not stated)	5.8µM	5.2µM	?	2µM	i	13µM
CCCC1=Nc2cc(C(=O)NCCCN(CC)CC)ccc2Sc2ccccc21	?	29µM	?	?	i	32µM
O=C(NCCN1CCC2(CC1)C(=O)NCN2c1cccc(F)c1)c1ccc2ccccc2c1	?	?	31.6µM	nt	nt	12.6µM
CCCSP(=O)(OCC)SCCC	i	i	i	nt	nt	i
C[C@]12CC[C@@H]3c4ccc(O)c(O)c4CC[C@H]3[C@@H]1CC[C@@H]2O	26µM	13µM	?	?	i	i
O=C(NCCN1CCC(n2c(=O)[nH]c3ccccc32)CC1)c1ccc2ccccc2c1	23.1µM	?	?	nt	nt	?
Cc1ccc(C)c(NC(=O)Cn2c(=O)oc3cc(S(=O)(=O)NCc4ccccc4)ccc32)c1	13µM	8.2µM	i	?	i	i
Cc1noc(C)c1C(=O)N1CCC[C@@]2(CCN(CC(C)C)C2)C1	i	i	nt	nt	nt	nt
COC(=O)C1=C(c2cccc(OCc3ccccc3)c2)C[C@@H]2CC[C@H]1N2C(=O)NCc1ccccc1	?	?	?	?	i	?
COc1ccc(OCC(=O)N2CCN(Cc3nc4cc([N+](=O)[O-])ccc4n3C)CC2)cc1	15µM	?	i	i	i	i
C[C@]12CC[C@@H](O)CC1=CC(=O)C1C2CC[C@]2(C)C(=O)CCC12 (some centres not stated)	?	?	i	i	i	i
COC(=O)C1=C(c2ccc(OC)c(OC)c2)C[C@@H]2CC[C@H]1N2C(=O)NCCOc1ccccc1	?	i	i	?	i	i
COc1ccc(OC)c(N=Cc2c(O)[nH]c(=O)[nH]c2=O)c1	i	i	?	?	i	nt
COC(=O)C1=C(c2ccc(OCc3ccccc3)cc2)C[C@@H]2CC[C@H]1N2C(=O)NCc1ccc2c(c1)OCO2	5.8µM	4.1µM	?	?	i	i
Nc1ccc(C2(c3ccc(N)cc3)CN3CCC2CC3)cc1	18µM	13µM	i	i	i	i
SMILES	TDP1 cell CPT	DT40 TDP1 no CPT	S2 tox	TGFb SMAD3 inh	HepG2 viability	ATXN2 expr inh
CN(Cc1ccccc1)C(=O)c1ccc(NC(=O)C2CCN(C(=O)OC(C)(C)C)CC2)cc1	23µM	15µM	?	i	i	25µM
COC(=O)C1=C(c2ccc(F)cc2F)C[C@@H]2CC[C@H]1N2C(=O)NCCOc1ccccc1Cl	?	?	i	i	i	i
CCc1ccc(CNC(=O)C2CCN(C(=O)c3ccc(-n4c(C)cc5ccccc54)s3)CC2)cc1	10.3µM	18.4µM	nt	?	i	nt
NC(=O)c1c(NC(=O)c2ccc(S(=O)(=O)N(CCCl)CCCl)cc2)sc2c1CCCCC2	10µM	15µM	?	i	i	?
NC1=Nc2ccccc2Oc2ccccc21	i	i	i	i	i	i
COc1ccc(NC(=O)Cn2c(=O)oc3cc(S(=O)(=O)NCc4ccccc4)ccc32)c(OC)c1	8.2µM	6.5µM	nt	i	i	nt
COC(=O)c1c2[n+](cc3cc(OC)c(OC)cc13)CCc1cc(OC)c(OC)cc1-2	18.4µM	20.6µM	i	i	i	i
